# Experimental data: PubChem BioAssay (EPA / NIEHS)
# Records with an inconclusive call do not appear. The source made the active and inactive calls. Rule for the calls: active = hit-call score of the fitted dose curve at least 0.9, where 1 is the maximum; inconclusive = response in the unintended direction; inactive = score below 0.9.
# Biological target: human Peripheral-type Benzodiazepine Receptor (PBR), TSPO (gene 706) (UniProt P30536)
# Experiment: NVS_MP_hPBR: NovaScreen (NVS) Membrane Protein Assay for human Peripheral-type Benzodiazepine Receptor (PBR) (AID 2283331)
# Experimental: NVS_MP_hPBR is a biochemical, single-readout assay that uses extracted gene-proteins from Human colonic cell membranes in a tissue-based cell-free assay. Measurements were taken 1 hour after chemical dosing in a 48-well plate.NVS_MP_hPBR is one of one assay component(s) measured or calculated from the NVS_MP_hPBR assay. It is designed to make measurements of radioligand binding, a form of binding reporter, as detected with scintillation counting signals by Filter-based radiodetection technology.Data from the assay component NVS_MP_hPBR was analyzed into 1 assay endpoint. This assay endpoint, NVS_MP_hPBR, was analyzed in the positive analysis fitting direction relative to DMSO as the negative control and baseline of activity. Using a type of binding reporter, loss-of-signal activity can be used to understand changes in the binding as they relate to the gene TSPO. Furthermore, this assay endpoint can be referred to as a primary readout, because the performed assay has only produced 1 assay endpoint. To generalize the intended target to other relatable targets, this assay endpoint is annotated to the transporter intended target family, where the subfamily is cholesterol transporter.
# Binding assays used specific radioligands (tritiated, iodinated) with non-radioactive competitive displacement ligands in agonist or antagonist protocols (as indicated) and various reference compounds and inhibitors to titrate specific binding to receptors and transporters. Most enzyme assays (CYPs, kinases, phosphatases, proteases, HDACs) used recombinant protein and specific substrates (fluorescence mostly, some colorimetric and radioactive) and inhibitors, followed by a biochemical separation of substrate and product. All assays for the biochemical HTS were initially run in duplicate at a single concentration (10 uM for CYP450 assays and 25 uM for all others). […] Each assay was run with positive and negative controls, and concurrent controls on every plate. The follow-up (secondary) screen tested active chemical-pairs in concentration series, as well as a few additional assays not tested in the primary screen, some selected negative inactives, and several cases re-run in the concentration series for confirmatory purposes.
# Chain of human Peripheral-type Benzodiazepine Receptor (PBR), TSPO (gene 706) (P30536 whole entry, looked up): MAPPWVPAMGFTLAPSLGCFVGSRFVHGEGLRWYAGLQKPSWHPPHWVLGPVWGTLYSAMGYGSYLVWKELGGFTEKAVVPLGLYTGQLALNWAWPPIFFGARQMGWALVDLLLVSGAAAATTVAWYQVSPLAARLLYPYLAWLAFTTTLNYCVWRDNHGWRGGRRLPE
SMILES,AC50,outcome
O=C(Oc1ccccc1)c1ccccc1C(=O)Oc1ccccc1,1.78 µM (active),
CCCCNS(=O)(=O)c1ccc(C)cc1,7.96 µM (active),
O=C(O)c1cc(O)c2ccccc2c1O,18 µM (active),
C/C=C/C=C/CCCCCCCO,12.2 µM (active),
CCCCC/C=C\C/C=C\CCCCCCCC(=O)O,5.35 µM (active),
CCOC(=O)C1=NOC(c2ccccc2)(c2ccccc2)C1,8.19 µM (active),
COc1ccc(C(=O)/C(Br)=C\C(=O)O)cc1,9.63 µM (active),
CCCCNC(=S)NCCCC,,inactive
COC(OC)(C(=O)c1ccccc1)c1ccccc1,21.9 µM (active),
CC/C=C\C/C=C\C/C=C\CCCCCCCC(=O)OC,7.69 µM (active),
COc1ccc(-c2coc3cc(O)cc(O)c3c2=O)cc1,0.293 µM (active),
CC(Cl)COP(=O)(OCC(C)Cl)OCC(C)Cl (stereo not drawn),25 µM (active),
CN(C)c1ccc2nc3ccc(=[N+](C)C)cc-3sc2c1,10.2 µM (active),
CCCCCCCOC(=O)c1ccc(O)cc1,2.98 µM (active),
CCOC(=O)C1=NN(c2ccc(Cl)cc2Cl)C(C)(C(=O)OCC)C1 (stereo not drawn),10.9 µM (active),
O=C(OCc1ccccc1)c1ccc(O)cc1,6.36 µM (active),
C=CCOC(=O)c1ccc(C(=O)OCC=C)c(C(=O)OCC=C)c1,9.19 µM (active),
C=C1C[C@H]2[C@@H]3C=C(C)C4=CC(=O)CC[C@]4(C)[C@H]3CC[C@]2(C)[C@@]1(OC(C)=O)C(C)=O,0.732 µM (active),
